Measurements published in PubChem BioAssay (NCATS).
Inconclusive results are not listed. Active and inactive are the calls of the source. The call rests on the fitted dose curve; in most records, active means well fitted curve in the direction sought with a large enough effect; inconclusive means small, poorly fitted or top-dose-only effect, or another doubt; inactive means no such curve, though single readings can be large; an effect the other way counts as inactive or inconclusive.

Legend:
[1] = target: Glutathione peroxidase 1 (Homo sapiens) (UniProt P07203); assay: Primary qHTS Assay for Inhibitors of Recombinant Selenoprotein Glutathione Peroxidase 1 (GPX1) (AID 1845191); further: nearly all actives have a fitted effect of over 65% in size; further: potency means the concentration at half of the fitted maximal effect
Sequence of Glutathione peroxidase 1 (Homo sapiens) (P07203 whole entry, looked up): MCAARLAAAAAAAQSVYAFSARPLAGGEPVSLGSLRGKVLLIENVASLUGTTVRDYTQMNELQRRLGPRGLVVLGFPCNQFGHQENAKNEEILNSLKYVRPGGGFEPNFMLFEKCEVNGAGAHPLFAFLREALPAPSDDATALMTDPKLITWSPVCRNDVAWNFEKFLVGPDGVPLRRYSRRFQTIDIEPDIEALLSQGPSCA
Method in brief: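 GPX1 10 nM, GR 100 nM, GSH 1 mM, NADPH 0.5 mM, CHP 0.5 mM (final). 30-min cpd preincubation, RT. Ex340/Em450 read t=0, t=15 min.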

[2] = target: Phospholipid hydroperoxide glutathione peroxidase GPX4 (Homo sapiens) (UniProt P36969); assay: Primary qHTS Assay for Inhibitors of Recombinant Selenoprotein Glutathione Peroxidase 4 (GPX4) (AID 1845192); further: nearly all actives have a fitted effect of over 65% in size; further: potency means the concentration at half of the fitted maximal effect
Sequence of Phospholipid hydroperoxide glutathione peroxidase GPX4 (Homo sapiens) (P36969 whole entry, looked up): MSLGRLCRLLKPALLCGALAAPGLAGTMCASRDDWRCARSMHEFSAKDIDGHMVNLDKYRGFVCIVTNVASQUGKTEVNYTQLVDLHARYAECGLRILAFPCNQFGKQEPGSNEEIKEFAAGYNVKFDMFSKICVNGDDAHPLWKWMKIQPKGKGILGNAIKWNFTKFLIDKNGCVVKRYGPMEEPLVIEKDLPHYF
Method in brief: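 qHTS, GR-coupled: GPX4 200 nM + cpd 30 min RT → GSH 1 mM, NADPH 0.5 mM, GR 100 nM → CHP 0.5 mM start; fluor 340/450 at t0 and t15 min; no-enzyme wells as control.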

[3] = target: Luciferin 4-monooxygenase (Photinus pyralis) (UniProt P08659); assay: Primary firefly luciferase (FLuc) qHTS assay for identification of artifact compounds. (AID 1845220); further: nearly all actives have a fitted effect of over 60% in size
Method in brief: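 In this counter-screen for luciferase artifacts, test compounds met substrate (10 uM each luciferin and ATP) before 10 nM enzyme started the reaction. Light output was measured 5 min later.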

[4] = tested on: Nanoluciferase (engineered Oplophorus gracilirostris luciferase); assay: Primary Nanoluciferase (NLuc) qHTS assay for identification of artifact compounds. (AID 1845222); further: potency means the concentration at half of the fitted maximal effect
Method in brief: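 Using secreted nanoluciferase in S16 culture medium (0.22 um filtered, 1:55 dilution), compounds were preincubated 15 min at RT. Signal was generated with Nano-Glo reagent (1:100) over 5 min.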

[5] = Primary redox qHTS assay for identification of artifact compounds. (AID 1845223)
Method in brief: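 Redox-cycling detection via DTT (250 uM final) oxidation coupled to Amplex Red (25 uM)/HRP (250 mU/mL) in HBSS. 15 min preincubation plus 30 min after DTT, room temperature. Ex/Em 525/598 nm; 4-parameter Hill fit against DMSO and 10 uM DA3003.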

Measured: Potency

COc1cc2nc(N3CCN(C(=O)c4ccco4)C4CCCCC43)nc(N)c2cc1OC (stereo not given)
active: [2] 22.7 µM
inactive: all other assays above

COc1ccc2c(c1)C(C(=O)N(Cc1ccc(N(C)C)cc1)c1ccc(C(C)C)cc1)CCC2 (stereo not given)
inactive: all assays above

O=C(NS(=O)(=O)c1ccc(Br)s1)c1ccc(Cl)cc1Cl
active: [4] 6.75 µM
inactive: all other assays above

Cc1cc(-c2cc(OC(=O)c3ccccc3)ccc2Cl)cc2nnc(Nc3ccc(OCCN4CCCC4)cc3)nc12
inactive: all assays above

C=C1CC[C@@H](O)[C@]2(C)CC[C@H]3C(=C)C(=O)O[C@@H]3[C@@H]12
inactive: all assays above

CCOC(=O)c1cnn(-c2ccccc2)c1NC(=O)c1cc2nc(-c3ccco3)cc(C(F)(F)Cl)n2n1
inactive: all assays above

CC(C)=C[C@@H]1[C@H](CO[C@@H]2O[C@H](CO)[C@@H](O)[C@H](O)[C@H]2O)C1(C)C
inactive: all assays above

CCOc1ccc(-n2c([C@@H](C)N(Cc3cccnc3)C(=O)Cc3ccc(OC(F)(F)F)cc3)nc3ncccc3c2=O)cc1
inactive: all assays above

CNC(=O)c1ccc2c(c1)CCO[C@H]2CCN1CCN(c2ccc(OC)cc2)CC1
inactive: all assays above

O=C(O)CCc1nccc2c1[nH]c1ccccc12
active: [1] 25.5 µM | [2] 22.7 µM
inactive: all other assays above
